PubChem BioAssay AID463173 (ICCB-Longwood Screening Facility, Harvard Medical School, 2010)
Screen size: about 52,000 compounds; about 4,300 (8.3%) were called active. Rule as the data show it: active = survival mostly below about 52% (no sharp cut-off); inactive = mostly above about 56%. The sample as a whole holds a higher share of actives than the screen did.

Tested on: DeltatarO mutant
Assay: S. aureus survival, RN4220 and DeltatarO strains – OD600, teichoic acid synthesis inhibitors, primary screen (AID 463173)
Conditions: S. aureus RN4220 wild type/DeltatarO growth, OD600, 18 h, hits give low values, screened at 18.75 µg/mL (by protocol)

| Compound | survival |
| --- | --- |
| COc1ccccc1C(=O)Nc1nnc(S(=O)(=O)N2CCCCCC2)s1 | 56% (active) |
| Cc1cccc(NC(=O)c2ccc(-n3c(C)nnc3C)cc2)c1 | 88% (inactive) |
| CCn1c(NCc2ccccc2)nc2ccccc21 | 95% (inactive) |
| COc1ccc(-n2c(-c3ccc(Cl)cc3)cc3c2CC(C)(C)CC3=O)c(OC)c1 | 4% (active) |
| COc1ccc(OC)c(NC(=O)COCc2cc(-c3ccco3)on2)c1 | 49% (inactive) |
| Cc1ccc(-n2ncc3c(Nc4ccc(Oc5ccccc5)cc4)ncnc32)cc1 | 68% (inactive) |
| Cc1ccc2onc(CC(=O)N3CCN(c4ccc(Cl)cc4)CC3)c2c1 | 30% (active) |
| CCC(=O)N1CCc2cc(Br)cc(S(=O)(=O)NCCc3ccc(OC)c(OC)c3)c21 | 52% (inactive) |
| CCCC(=O)Nc1cccc(-c2cn3c(C)csc3n2)c1 | -5% (active) |
| CCOC(=O)c1cnc2ccc(OC)cc2c1NCCc1ccc(OC)c(OC)c1 | 65% (inactive) |
| O=C(Nc1ccc(F)cc1F)c1c2c(nc3ccccc13)C(=O)N(C1CCCCC1)C2 | 81% (inactive) |
| CC1=Nc2cc(C(=O)NC3CCC(C)CC3)ccc2Sc2c(C)ccc(C)c21 (centres undefined) | 73% (inactive) |
| COc1ccc(C2=CC(c3ccccc3F)n3ncc(C(=O)Nc4ccc(C)cc4)c3N2)cc1 (centres undefined) | 107% (inactive) |
| CC(C)C(OC(=O)c1cccs1)C(=O)NC1CCCC1 (centres undefined) | 96% (inactive) |
| Cc1ccc(-c2ccc(CCC(=O)O)n2-c2cccc(C)c2C)cc1 | 34% (active) |
| Cc1cc(C)c(S(=O)(=O)NCCc2cc3cc(C)c(C)cc3[nH]c2=O)c(C)c1 | 63% (inactive) |
| O=C(NCCS(=O)(=O)N1CCN(c2ccccc2F)CC1)c1cc(=O)c2ccccc2o1 | 71% (inactive) |
| CCOC(=O)Cn1c(=N)n(Cc2ccc(C(C)(C)C)cc2)c2ccccc21 | 103% (inactive) |
| CCc1cccc(-n2c(C)nc3c(cnn3-c3ccc(C)c(C)c3)c2=O)c1 | -1% (active) |
| COc1ccc(N(CC(=O)NCc2ccc(F)cc2)S(=O)(=O)c2c(C)noc2C)cc1 | 82% (inactive) |
| CCc1cccc(NC(=O)COc2cc(=O)n(CC)c3ccccc23)c1 | 115% (inactive) |
| CCOC(=O)Cc1ccc(NC(=O)N2CC(C)Oc3ccc(Cl)cc32)cc1 (centres undefined) | 55% (inactive) |
| Cc1cc(C)c2oc(-c3cccc(NC(=O)COc4ccccc4Cl)c3C)nc2c1 | 42% (active) |

| Compound | survival |
| --- | --- |
| CN(C)CCNC(=O)CCCn1c(=O)c2cccn2c2ccccc21 | 64% (inactive) |
| CCc1cc2c(cc(C(=O)OC)n2Cc2nc(-c3ccc(C)cc3)oc2C)s1 | 26% (active) |
| O=C(c1ccc(CS(=O)c2ccccc2Cl)o1)N1CCN(c2ccccc2F)CC1 (centres undefined) | 84% (inactive) |
| CCOc1ccc(C(=O)c2oc3ccccc3c2NC(=O)Cc2coc3cc(C)cc(C)c23)cc1 | 100% (inactive) |
| CCN(c1ccccc1)c1nnc(NC(=O)Nc2cccc(C(F)(F)F)c2)s1 | 88% (inactive) |
| O=C(COCc1cc(-c2ccc3c(c2)OCO3)on1)NCc1ccc(F)cc1 | 85% (inactive) |
| Cc1ccc(NC(=O)c2oc3ccccc3c2NC(=O)C23CC4CC(CC(C4)C2)C3)cc1 | 75% (inactive) |
| CCOCCCN(Cc1ccco1)C(=O)c1cc2c(s1)-c1c(C)cccc1OC2 | -3% (active) |
| COc1ccc(N=C2SC(C(=O)Nc3ccccc3)CC(=O)N2C)cc1 (centres undefined) | 91% (inactive) |
| CSc1nn(Cc2cccc(F)c2)c(N(C(C)=O)C(C)=O)c1S(=O)(=O)c1ccccc1 | 84% (inactive) |
| CC1CCCCC1NC(=O)CN1CCC(NC(=O)c2cccc(F)c2)CC1 (centres undefined) | 85% (inactive) |
| C=CCc1c(C)nc2nc(SCC(=O)Nc3ccc(C)c(C)c3)nn2c1C | 75% (inactive) |
| COc1cccc(CNC(=O)c2ccc3c(c2)nc2n3CCC(C)C2)c1 (centres undefined) | 72% (inactive) |
| CN1CCN(C(=O)c2cnn(-c3cccc(Cl)c3)c2C2CCN(C(=O)OC(C)(C)C)CC2)CC1 | 95% (inactive) |
| CC1=C(C(=O)Nc2ccccc2)C(c2ccc(C(=O)O)cc2)n2nc(SCC(=O)c3ccc(C)cc3)nc2N1 (centres undefined) | 82% (inactive) |
| O=C(Cc1ccc(F)cc1)NCCc1csc(-c2cccc(F)c2)n1 | 88% (inactive) |
| Cc1cccc(CC(=O)NCCc2csc(-c3ccc(C(F)(F)F)cc3)n2)c1 | 101% (inactive) |
| Cc1cccc(OC(C)C(=O)N2CCC(c3nc4ccccc4o3)CC2)c1C (centres undefined) | 75% (inactive) |
| CCOC(=O)C1CCN(C(=O)c2ccc3c(c2)sc2nc(-c4ccc(OC)cc4)cn23)CC1 | 78% (inactive) |
| O=C(Nc1ccc2oc(-c3ccc4ccccc4c3)nc2c1)c1cccc(Cl)c1Cl | 63% (inactive) |
| COc1ccc(CC(=O)NCc2ccc3c(c2)CCN3C(=O)c2cccc(C)c2)cc1 | -4% (active) |
| Cc1cc(C)cc(-n2c(SCC(=O)N3CCCC3)nc3c([nH]c4ccccc43)c2=O)c1 | 89% (inactive) |
| COc1ccc(CC(=O)Nc2ccc(-c3nc4ccccc4s3)cc2Cl)cc1 | 69% (inactive) |

| Compound | survival |
| --- | --- |
| CCN(CC)c1nn2c(=O)c(C(=O)NCCc3cccc(C)c3)cnc2s1 | 73% (inactive) |
| CCC(C)S(=O)(=O)c1oc(-c2cccs2)nc1S(=O)(=O)c1ccccc1 (centres undefined) | 53% (inactive) |
| O=C(NCc1cccs1)c1ccc2c(c1)sc1nc(-c3ccccc3)cn12 | 82% (inactive) |
| COc1ccc(CCNC(=O)c2ccc(Cn3c(=O)c4ccccc4n(Cc4cccc(F)c4)c3=O)cc2)cc1OC | 78% (inactive) |
| N#CC(C(=O)c1ccc(F)cc1)c1nc2ccccc2[nH]1 (centres undefined) | 86% (inactive) |
| O=C(Nc1cccc(-c2nc3ccccc3o2)c1)c1ccc(-c2ccc(Br)cc2)o1 | 39% (active) |
| CC1=C(C(=O)Nc2ccccc2Cl)C(c2cccs2)n2ncnc2N1 (centres undefined) | 101% (inactive) |
| O=C(Nc1ccc(N2CCN(CCOc3ccc(Cl)cc3)CC2)c(C(=O)O)c1)c1ccc(F)cc1 | 20% (active) |
| COc1cccc(Nc2sc(C(=O)c3ccc(F)cc3)c(N)c2C(=O)NCc2ccc(Cl)cc2)c1 | 8% (active) |
| CCc1cccc(NC(=O)Cn2c(=O)n3nc(-c4cccc(F)c4)nc3c3ccccc32)c1 | 52% (active) |
| CCc1ccc(-c2nn(CC(=O)Nc3ccccc3C)c3c2cnc2ccc(C)cc23)cc1 | 70% (inactive) |
| Cc1ccc(-n2c(=O)c3c(c4cc(C)ccc4n3C)n(CC(=O)Nc3cc(C)cc(C)c3)c2=O)cc1 | 105% (inactive) |
| COCCn1nnnc1C(c1ccc2ncccc2c1)N1CCc2ccccc21 (centres undefined) | 98% (inactive) |
| COC(=O)c1c(C)sc(-c2c(-c3ccc(F)cc3)[nH]c3[nH]c(=O)[nH]c(=O)c23)c1O | 116% (inactive) |
| CN(CC(=O)Nc1cccc(C#N)c1)S(=O)(=O)c1cc2c(cc1Cl)NC(=O)CO2 | 109% (inactive) |
| Cc1cc(C)c2c(CC(=O)N(Cc3ccc(Cl)cc3)Cc3ccco3)coc2c1 | 57% (inactive) |
| Cc1ccc(-n2ncc(C(=O)N3CCN(c4ccccn4)CC3)c2C2CCN(C(=O)OC(C)(C)C)CC2)cc1C | 72% (inactive) |
| CCn1c(CC2C(=O)N(C)c3ccc(Br)cc32)nc2ccccc2c1=O (centres undefined) | 70% (inactive) |
| COc1ccc(S(=O)(=O)c2c(SC)nn(Cc3ccccc3C)c2NC(C)=O)cc1 | 55% (inactive) |
| COc1ccc(C)cc1NC(=O)N1CCN(c2cc(-c3noc(C)n3)ccc2C)CC1 | 88% (inactive) |
| CCOc1ccc(NC(=O)C(NS(=O)(=O)c2ccc3c(c2)CCN3C(C)=O)C(C)C)cc1 (centres undefined) | 124% (inactive) |
| COc1ccc(C)cc1Nc1nc(-c2cccc(Cl)c2)c2c(n1)-c1ccccc1OC2 | 68% (inactive) |
| COc1ccc(NC(=O)CSc2oc(-c3ccc(F)cc3)nc2S(=O)(=O)c2ccc(C)cc2)c(OC)c1 | 61% (inactive) |

| Compound | survival |
| --- | --- |
| COc1ccc(-c2noc(-c3ccc(NC4CCCC4)c([N+](=O)[O-])c3)n2)cc1 | 108% (inactive) |
| Cc1nc(CC(=O)Nc2cccc(C)c2C)cs1 | 39% (active) |
| CCCN1C(C(=O)c2ccccc2)=C(OC(=O)c2ccc(OC)cc2)c2ccccc2S1(=O)=O | 56% (inactive) |
| Cc1ccc(-n2ncc(C(=O)N3CCN(c4ccccn4)CC3)c2C2CCN(C(=O)OC(C)(C)C)CC2)cc1 | 81% (inactive) |
| CC(C)(C)OC(=O)N1CCC(c2c(C(=O)Nc3ccc4c(c3)OCCO4)cnn2-c2ccc(Cl)cc2)CC1 | 87% (inactive) |
| Cc1nn2c(-c3ccco3)ccnc2c1-c1ccc(Br)cc1 | 81% (inactive) |
| Cc1cccc(CSc2nc3c(c(=O)[nH]2)CCC3)c1 | 69% (inactive) |
| COc1ccc(NC(=O)C2Cc3ccccc3N2C(=O)c2ccccc2)c(OC)c1 (centres undefined) | 80% (inactive) |
| COc1cccc(CNC(=O)c2cc(S(=O)(=O)N3CCCCC3)c[nH]2)c1 | 64% (inactive) |
| Cc1ccc(-c2onc(C)c2C)cc1S(=O)(=O)Nc1ccc(Cl)cn1 | 97% (inactive) |
| COc1ccc(CCNC(=O)c2ccc3c(c2)CCN3S(=O)(=O)c2ccc(Cl)cc2)cc1 | 50% (inactive) |
| CCOC(=O)c1c(NC(=O)c2ccc(S(=O)(=O)N(CC)CC)cc2)sc2c1CCCCC2 | 72% (inactive) |
| CCn1c(C(=O)NCc2ccccc2)cc2sc(Cl)cc21 | 34% (active) |
| CCOC(=O)c1cc2c(=O)n3ccccc3nc2n(C(C)C)c1=NC(=O)c1c(-c2c(F)cccc2Cl)noc1C | 151% (inactive) |
| CC1=C(c2ccc(C)c(C)c2)S(=O)(=O)N=C1N1CCC(C(=O)NC(C)Cc2ccco2)CC1 (centres undefined) | 83% (inactive) |
| CCOCCCNC(=O)CCC(=O)NNc1nc2ccccc2c2nc(-c3ccccc3)nn12 | 83% (inactive) |
| COc1cccc(-c2nc3c(c(SCC(=O)Nc4cc(C)ccc4C)n2)Cc2c(CO)cnc(C)c2O3)c1 | 77% (inactive) |
| Cc1c(-c2ccccc2)n(-c2ccccc2O)c2nc3c(c(=O)n(C)c(=O)n3C)n12 | 94% (inactive) |
| CC(=O)c1cc2c(cc1N/C(=N/S(=O)(=O)c1ccc(C)cc1)c1ccc(Cl)cc1)OCO2 | 37% (active) |
| COC(=O)c1ccccc1NC(=O)c1ccc2c(Cl)c3c(nc2c1)CCCC3 | 80% (inactive) |
